The antibiotic and cytotoxicity screens of Wong et al. (2023)
About 3,300 (8.5%) of roughly 39,000 compounds were called active. The sample holds actives, similar compounds and a random draw of the others, so the mix is not that of the screen.

test system: HepG2; experiment: cytotoxicity call (relative viability < 0.9); conditions: 10 µM

| SMILES | cytotoxicity call |
| --- | --- |
| C[C@@H]1CN([C@H](C)CO)C(=O)c2cccc(NC(=O)c3nc4ccccc4s3)c2O[C@@H]1CN(C)Cc1ccc(Oc2ccccc2)cc1 | inactive |
| O=C(Cn1cc(CN2C(=O)COC[C@H]2c2ccccc2)nn1)N1CCC2(CC1)C(=O)NCN2c1ccccc1 | inactive |
| C[C@@H]1CCCCO[C@H](CN(C)S(=O)(=O)c2ccc(F)cc2)[C@H](C)CN([C@H](C)CO)C(=O)c2cc(NC(=O)NC3CCCCC3)ccc2O1 | inactive |
| CC(C)NC(=O)Nc1ccc2c(c1)C(=O)N([C@@H](C)CO)C[C@@H](C)[C@@H](CN(C)Cc1ccc(C(F)(F)F)cc1)OCCCC[C@@H](C)O2 | active |
| COc1cccc(NC(=O)N(C)C[C@H]2Oc3cc(C#Cc4ccncc4)ccc3S(=O)(=O)N([C@H](C)CO)C[C@@H]2C)c1 | active |
| COc1cccc(S(=O)(=O)N(C)C[C@H]2OCc3cnnn3CCCC(=O)N([C@@H](C)CO)C[C@H]2C)c1 | inactive |
| CCOC(=O)c1cc2c(c(-c3cccc(Br)c3)n1)[C@@H](CCOC)N([S@](=O)C(C)(C)C)C2 | inactive |
| CCNC(=O)C[C@H]1C=C[C@@H](NC(=O)C2CCOCC2)[C@H](CO)O1 | inactive |
| C[C@@H]1CN([C@@H](C)CO)C(=O)c2cccc(NC(=O)Nc3ccc(C(F)(F)F)cc3)c2O[C@@H]1CN(C)Cc1ccc(Cl)c(Cl)c1 | active |
| C[C@H]1CN([C@@H](C)CO)S(=O)(=O)c2ccc(C#Cc3ccc(F)cc3)cc2O[C@H]1CN(C)S(=O)(=O)c1ccc(F)cc1 | inactive |
| C[C@@H]1CN([C@@H](C)CO)C(=O)Cc2cc(NS(=O)(=O)c3ccc(Cl)cc3)ccc2O[C@@H]1CN(C)Cc1ccc(C(=O)Nc2ccccc2N)cc1 | inactive |
| Cc1ccc(S(=O)(=O)N(C)C[C@H]2Oc3ccc(NC(=O)Nc4ccc(C(F)(F)F)cc4)cc3CC(=O)N([C@@H](C)CO)C[C@H]2C)cc1 | active |
| Cc1noc(C)c1NC(=O)Nc1ccc2c(c1)CC(=O)N([C@H](C)CO)C[C@@H](C)[C@@H](CN(C)S(C)(=O)=O)O2 | inactive |
| O=C(CN1CCOCC1)NCC[C@H]1CC[C@H](NC(=O)Nc2ccccc2)[C@@H](CO)O1 | inactive |
| Cc1ccc(S(=O)(=O)N(C)C[C@H]2OCCCC[C@@H](C)Oc3ccc(NS(=O)(=O)c4ccc(Cl)cc4)cc3C(=O)N([C@H](C)CO)C[C@@H]2C)cc1 | inactive |
| C[C@H](CO)N1C[C@H](C)[C@@H](CN(C)C(=O)c2cccc(F)c2)Oc2cc(C#CC3CC3)ccc2S1(=O)=O | inactive |
| CC(C)c1ccc2c(ccc[n+]2C)c1 | inactive |
| Cc1cc(C(=O)O)sc1[C@@H](N)C(=O)O | inactive |
| C[C@@H]1CN([C@H](C)CO)C(=O)Cc2cc(NC(=O)Cc3cn(C)c4ccccc34)ccc2O[C@H]1CN(C)Cc1ccc(C(=O)Nc2ccccc2N)cc1 | inactive |
| C[C@H](CO)N1C[C@H](C)[C@@H](CN(C)C(=O)NC2CCCCC2)Oc2ccc(NC(=O)Nc3cccc4ccccc34)cc2CC1=O | inactive |
| C[C@H]1CCCCO[C@H](CN(C)Cc2ccc3c(c2)OCO3)[C@@H](C)CN([C@@H](C)CO)C(=O)c2cc(NC(=O)Nc3ccc(F)cc3)ccc2O1 | active |
| COC(=O)c1ccc(O)cc1 | inactive |
| COc1ccc(S(=O)(=O)Nc2ccc3c(c2)C(=O)N([C@@H](C)CO)C[C@@H](C)[C@@H](CN(C)S(=O)(=O)c2ccc(Cl)cc2)OCCCC[C@@H](C)O3)cc1 | inactive |
| Cn1c(=O)c2cc(S(=O)(=O)N3CCOCC3)ccc2n(C)c1=O | inactive |

| SMILES | cytotoxicity call |
| --- | --- |
| C[C@@H]1CN([C@@H](C)CO)C(=O)Cc2cc(NC(=O)c3ccncc3)ccc2O[C@H]1CN(C)S(=O)(=O)c1ccc(F)cc1 | inactive |
| C[C@H]1CN([C@@H](C)CO)C(=O)c2c(c3ccccc3n2C)-c2ccccc2CO[C@H]1CN(C)C(=O)Nc1cccc(C(F)(F)F)c1 | inactive |
| Cc1ccc(S(=O)(=O)Nc2ccc3c(c2)CC(=O)N([C@@H](C)CO)C[C@@H](C)[C@H](CN(C)S(C)(=O)=O)O3)cc1 | inactive |
| CC(=O)c1ccc(O)c(C(N)=O)c1 | inactive |
| CCCNC(=O)N1C[C@@H](O)COC[C@H]2O[C@H](CC(=O)N3CCOCC3)CC[C@@H]21 | inactive |
| C[C@H]1CN([C@@H](C)CO)C(=O)c2cccc(NC(=O)Nc3ccc(C(F)(F)F)cc3)c2O[C@H]1CN(C)C(=O)Nc1ccc(F)cc1 | active |
| COc1ccccc1NC(=O)N(C)C[C@@H]1Oc2ncc(Br)cc2C(=O)N([C@H](C)CO)C[C@H]1C | inactive |
| CC(C)NC(=O)Nc1cccc2c1O[C@H](CN(C)Cc1ccc3c(c1)OCO3)[C@H](C)CN([C@@H](C)CO)C2=O | inactive |
| Nc1ncnc2c1ncn2[C@@H]1O[C@H](CO)[C@@H](O)[C@@H]1O | inactive |
| C[C@H]1CN([C@@H](C)CO)C(=O)Cc2cc(NC(=O)C3CCCCC3)ccc2O[C@H]1CN(C)Cc1ccc(C(=O)Nc2ccccc2N)cc1 | inactive |
| CCc1ccc(NC(=N)N=C(N)N)cc1 | inactive |
| C=CC1=C(C)C(=Cc2[nH]c(Cc3[nH]c(C=C4NC(=O)C(C)=C4C=C)c(C)c3CCC(=O)O)c(CCC(=O)O)c2C)NC1=O | inactive |
| Cc1noc(C)c1S(=O)(=O)Nc1ccc2c(c1)C(=O)N([C@@H](C)CO)C[C@H](C)[C@@H](CN(C)C(=O)Nc1ccc(C(F)(F)F)cc1)OCCCC[C@H](C)O2 | active |
| C[C@H](CO)N1C[C@H](C)[C@H](CN(C)Cc2ccc3c(c2)OCO3)Oc2ccc(NC(=O)Nc3cccc4ccccc34)cc2C1=O | inactive |
| Cc1cccc2ccccc12 | inactive |
| CC(C)NC(=O)Nc1ccc2c(c1)CC(=O)N([C@@H](C)CO)C[C@H](C)[C@H](CN(C)Cc1ccc(C(=O)O)cc1)O2 | inactive |
| C[C@@H]1CN([C@@H](C)CO)C(=O)c2cc(N(C)C)ccc2O[C@@H](C)CCCCO[C@H]1CN(C)C(=O)CCCN(C)C | inactive |
| C[C@@H]1CN([C@H](C)CO)C(=O)c2cccc(NS(C)(=O)=O)c2O[C@@H]1CN(C)Cc1ccc(C(=O)Nc2ccccc2N)cc1 | inactive |
| C[C@@H]1CN([C@H](C)CO)C(=O)Cc2cc(NS(=O)(=O)c3ccc(Cl)cc3)ccc2O[C@@H]1CN(C)Cc1ccc(-c2ccccc2)cc1 | active |
| COc1ccc(CN(C)C[C@@H]2Oc3ccc(NC(=O)C4CC4)cc3CC(=O)N([C@@H](C)CO)C[C@H]2C)cc1 | inactive |
| Cc1noc(C)c1NC(=O)Nc1ccc2c(c1)CC(=O)N([C@H](C)CO)C[C@@H](C)[C@@H](CN(C)CC1CC1)O2 | inactive |
| CN(C)C(=O)C[C@H]1CC[C@@H]2[C@H](COc3ccc(NS(=O)(=O)c4cccc(F)c4)cc3C(=O)N2C)O1 | inactive |
| OC[C@H]1CC[C@@H]2O[C@H](CCc3ccc(C#CCc4ccccc4)cc3)[C@@H](n3cc(-c4ccccc4)nn3)C[C@@H]2O1 | inactive |
| C[C@H](CO)N1C[C@H](C)[C@@H](CN(C)Cc2ccc(C(F)(F)F)cc2)Oc2ccc(NS(=O)(=O)c3ccc(Cl)cc3)cc2CC1=O | inactive |

| SMILES | cytotoxicity call |
| --- | --- |
| C[C@@H]1CN([C@H](C)CO)C(=O)c2cc(NC(=O)Nc3ccc(C(F)(F)F)cc3)ccc2O[C@@H]1CN(C)C(=O)Nc1ccc2c(c1)OCO2 | inactive |
| O=C(O)c1cccnc1Nc1cccc(C(F)(F)F)c1 | inactive |
| COCC#Cc1ccc([C@H]2[C@@H](CO)N3C(=O)CN(C(=O)c4ccncc4)C[C@@H]23)cc1 | inactive |
| CC(C)NC(=O)Nc1ccc2c(c1)C(=O)N([C@H](C)CO)C[C@@H](C)[C@@H](CN(C)Cc1ccc(C(F)(F)F)cc1)OCCCC[C@H](C)O2 | inactive |
| Cc1ccc(S(=O)(=O)N(C)C[C@H]2Oc3c(NS(=O)(=O)c4cccs4)cccc3C(=O)N([C@H](C)CO)C[C@@H]2C)cc1 | inactive |
| CC(C)=CCC/C(C)=C/CO | inactive |
| O=C(O)Cn1cccn1 | inactive |
| C[C@@H]1CN([C@@H](C)CO)C(=O)Cc2cc(NC(=O)Nc3ccc(F)cc3)ccc2O[C@@H]1CN(C)S(=O)(=O)c1cn(C)cn1 | inactive |
| Cc1noc(C)c1S(=O)(=O)Nc1ccc2c(c1)C(=O)N([C@H](C)CO)C[C@H](C)[C@H](CN(C)C(=O)Nc1ccc(C(F)(F)F)cc1)OCCCC[C@@H](C)O2 | inactive |
| C[C@H]1CN([C@@H](C)CO)C(=O)c2cc(C#CC3(O)CCCC3)cnc2O[C@@H]1CN(C)S(=O)(=O)c1ccccc1 | inactive |
| Cc1ccc(S(=O)(=O)Nc2ccc3c(c2)C(=O)N([C@@H](C)CO)C[C@H](C)[C@@H](CN(C)S(C)(=O)=O)OCCCC[C@H](C)O3)cc1 | inactive |
| C[C@H]1CN([C@@H](C)CO)C(=O)c2cc(NC(=O)Nc3ccccc3)ccc2O[C@@H]1CN(C)Cc1ccc(C(F)(F)F)cc1 | active |
| Cc1cc(C)c2ccc(Cl)nc2n1 | inactive |
| Nc1ncnc2c1ncn2[C@@H]1O[C@H](COP(=O)(O)O)[C@@H](O)[C@H]1O | inactive |
| COc1ccc(NC(=O)O[C@H]2[C@@H]3OC(=O)[C@H](Cc4cccc(Br)c4)C/C=C/C[C@@H](Cc4cccc(Br)c4)C(=O)O[C@H]3[C@@H](OC)O[C@@H]2CO)cc1 | inactive |
| Cc1ccccc1S(=O)(=O)N1C[C@H](O)COC[C@@H]2O[C@H](CC(=O)N3CCC(Cc4ccccc4)CC3)CC[C@H]21 | inactive |
| C[C@@H]1CN([C@H](C)CO)C(=O)c2cc(NS(=O)(=O)c3ccc(F)cc3)ccc2O[C@H]1CN(C)Cc1ccc(-c2ccccc2)cc1 | active |
| C[C@@H]1CN([C@@H](C)CO)C(=O)Cc2cc(NC(=O)Cc3cn(C)c4ccccc34)ccc2O[C@@H]1CN(C)S(C)(=O)=O | inactive |
| O=C(CCCCCCC(=O)Nc1ccc([C@H]2O[C@@H](CSc3nc(-c4ccccc4)c(-c4ccccc4)o3)C[C@H](c3ccc([N+](=O)[O-])cc3)O2)cc1)NO | active |
| O=C(CS)NCCCCCCNC(=O)[C@@H]1C[C@@H]2C(=O)N[C@@H](Cc3ccccc3)C(=O)N2[C@@H]1c1ccc(O)cc1 | inactive |
| Cc1ccc(S(=O)(=O)NCC[C@@H]2CC[C@H](NS(=O)(=O)c3ccccc3Cl)[C@@H](CO)O2)cc1 | inactive |
| O=C(CCCN1CCC(O)(c2ccc(Cl)cc2)CC1)c1ccc(F)cc1 | active |
| COC(=O)[C@H]1C2C(=O)N(C3CC3)C[C@]23C=C[C@H]1O3 (some centres not stated) | inactive |
| CCCC(=O)Nc1ccc(-c2nc3cc(C(C)C)ccc3o2)cc1 | inactive |
